Screen size: about 360,000 compounds; about 2,400 (0.67%) were called active. Shown is part of a subset that was picked to be rich in actives. Unmarked numbers belong to inactive results.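 The calls were made as follows: active = compounds whose normalised, plate-corrected inhibition of enzyme fluorescence in the single-dose primary screen is 50% or more; inactive = the rest.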
Target: Fatty acid synthase (Homo sapiens) (UniProt P49327)
Assay: inhibition of human FAS-TE enzyme activity – biochemical, fluorescence intensity, uHTS, primary screen (AID 602261);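 also: 0% = DMSO with enzyme and 100% = substrate without enzyme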
Details: recombinant FAS-TE, OMFH fluorogenic substrate, fluorescence endpoint; at 15 µM; stronger effect = higher value

Fatty acid synthase (Homo sapiens), sequence (P49327 whole entry, looked up): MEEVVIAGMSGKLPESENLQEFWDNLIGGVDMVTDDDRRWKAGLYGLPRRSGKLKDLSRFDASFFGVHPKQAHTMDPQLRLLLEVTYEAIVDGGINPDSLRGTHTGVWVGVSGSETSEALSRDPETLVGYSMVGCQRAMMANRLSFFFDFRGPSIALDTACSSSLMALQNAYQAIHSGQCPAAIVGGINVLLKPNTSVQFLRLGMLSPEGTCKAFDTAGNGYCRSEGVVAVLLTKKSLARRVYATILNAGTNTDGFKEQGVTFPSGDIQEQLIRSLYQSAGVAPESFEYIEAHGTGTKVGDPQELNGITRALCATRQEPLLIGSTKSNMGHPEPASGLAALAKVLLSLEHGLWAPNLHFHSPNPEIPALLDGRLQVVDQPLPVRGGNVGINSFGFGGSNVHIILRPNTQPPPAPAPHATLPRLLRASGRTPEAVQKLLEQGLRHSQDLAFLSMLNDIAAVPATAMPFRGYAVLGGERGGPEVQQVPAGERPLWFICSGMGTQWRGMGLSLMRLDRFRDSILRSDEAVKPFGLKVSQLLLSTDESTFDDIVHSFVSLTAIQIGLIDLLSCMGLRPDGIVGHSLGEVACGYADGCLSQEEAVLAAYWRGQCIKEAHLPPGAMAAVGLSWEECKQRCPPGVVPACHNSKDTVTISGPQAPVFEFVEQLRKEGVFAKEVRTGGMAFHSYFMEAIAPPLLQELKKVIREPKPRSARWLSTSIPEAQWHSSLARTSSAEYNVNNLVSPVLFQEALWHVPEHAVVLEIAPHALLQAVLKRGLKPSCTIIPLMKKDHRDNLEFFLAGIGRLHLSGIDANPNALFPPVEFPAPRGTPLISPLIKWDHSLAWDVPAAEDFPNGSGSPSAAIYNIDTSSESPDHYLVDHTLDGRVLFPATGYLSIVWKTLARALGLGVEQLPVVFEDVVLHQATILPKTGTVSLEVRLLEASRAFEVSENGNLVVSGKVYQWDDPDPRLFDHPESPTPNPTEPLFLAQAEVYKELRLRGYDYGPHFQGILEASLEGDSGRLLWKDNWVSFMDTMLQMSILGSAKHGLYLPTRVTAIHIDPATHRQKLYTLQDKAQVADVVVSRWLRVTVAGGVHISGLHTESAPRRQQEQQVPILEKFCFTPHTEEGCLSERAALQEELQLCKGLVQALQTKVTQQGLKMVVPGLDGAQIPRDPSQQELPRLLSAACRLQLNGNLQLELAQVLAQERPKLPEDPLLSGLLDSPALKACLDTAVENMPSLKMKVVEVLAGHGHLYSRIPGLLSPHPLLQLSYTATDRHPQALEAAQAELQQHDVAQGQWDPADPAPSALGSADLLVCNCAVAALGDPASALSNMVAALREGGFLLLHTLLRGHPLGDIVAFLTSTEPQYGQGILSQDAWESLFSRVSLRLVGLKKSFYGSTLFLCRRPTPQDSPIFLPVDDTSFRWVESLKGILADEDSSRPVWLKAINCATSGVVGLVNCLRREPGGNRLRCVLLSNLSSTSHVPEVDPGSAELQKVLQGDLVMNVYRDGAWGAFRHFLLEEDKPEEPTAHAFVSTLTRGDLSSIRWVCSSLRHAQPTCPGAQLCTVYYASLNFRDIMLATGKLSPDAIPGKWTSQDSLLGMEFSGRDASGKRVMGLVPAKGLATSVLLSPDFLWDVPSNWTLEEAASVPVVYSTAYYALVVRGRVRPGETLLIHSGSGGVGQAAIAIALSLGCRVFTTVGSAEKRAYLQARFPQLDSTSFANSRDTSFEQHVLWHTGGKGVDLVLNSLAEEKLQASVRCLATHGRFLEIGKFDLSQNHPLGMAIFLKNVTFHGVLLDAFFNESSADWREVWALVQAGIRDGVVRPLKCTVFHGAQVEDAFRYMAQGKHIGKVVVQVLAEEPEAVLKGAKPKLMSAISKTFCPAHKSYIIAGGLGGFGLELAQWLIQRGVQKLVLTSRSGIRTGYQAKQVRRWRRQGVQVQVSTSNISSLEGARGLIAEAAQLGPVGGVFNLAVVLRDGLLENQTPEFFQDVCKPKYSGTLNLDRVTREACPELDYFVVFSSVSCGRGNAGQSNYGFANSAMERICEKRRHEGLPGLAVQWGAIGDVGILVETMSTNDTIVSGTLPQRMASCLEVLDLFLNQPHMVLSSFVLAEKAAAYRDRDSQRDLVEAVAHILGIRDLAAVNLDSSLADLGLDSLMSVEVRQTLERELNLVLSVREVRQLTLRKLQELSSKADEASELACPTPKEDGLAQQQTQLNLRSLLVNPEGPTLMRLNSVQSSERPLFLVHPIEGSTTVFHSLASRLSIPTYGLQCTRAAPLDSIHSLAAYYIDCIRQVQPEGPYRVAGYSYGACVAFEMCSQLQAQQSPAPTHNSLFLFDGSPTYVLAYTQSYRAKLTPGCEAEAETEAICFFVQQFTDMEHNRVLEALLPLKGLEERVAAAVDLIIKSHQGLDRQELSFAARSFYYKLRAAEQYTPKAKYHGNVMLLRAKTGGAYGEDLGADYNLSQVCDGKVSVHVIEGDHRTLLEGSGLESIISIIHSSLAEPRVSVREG

SMILES	inhibition
O=C(CCl)N(Cc1cccc([N+](=O)[O-])c1)c1cccc(Cl)c1	15.2%
Cc1cccc(CSc2nc3c(c(=O)n2C)SCC3)c1	12.5%
Cc1nnsc1S(=O)(=O)Cc1ccccc1Cl	-6.8%
CC(=O)c1sc(NC(=O)C2=NN(c3ccccc3)C(=O)CC2)nc1C	-6.4%
COc1ccc(Br)cc1CN(C)CC(=O)Nc1cc([N+](=O)[O-])ccc1OC	42.3%
O=C(c1ccco1)N1CCN=C1SCc1cccc(Cl)c1	5.3%
CCOC(=O)N1CCN(Cc2nc3cc(NC(C)=O)ccc3n2C)CC1	-7%
CNC(=O)c1[nH]cnc1C(=O)N[C@@H](CC(C)C)C(=O)OC(C)(C)C	-5.3%
CCOc1ccc(Br)cc1S(=O)(=O)Nc1cccc(S(=O)(=O)N(CC)CC)c1	22.7%
COc1cc(/C=C/C(=O)Nc2ccc(OC)c(S(=O)(=O)N3CCOCC3)c2)ccc1OCC#N	-0.4%
Cc1cccc(NC(=O)CSc2nc3c(c(=O)[nH]2)CCC3)c1C	-9.1%
CCCCCc1c(Cc2ccccc2)ncn1CCc1ccccc1OC	11%
COc1ccc(NS(=O)(=O)c2ccc(N3CCN(CCO)CC3)c([N+](=O)[O-])c2)cc1	-6.1%
Cc1ccccc1-c1nc(NC(C)C)nc2cc(-c3ccccc3)sc12	13%
COc1ccccc1C(=O)N(C1=NC(C)CS1)c1ccc(Cl)cc1 (stereo unspecified)	6.9%
Cc1cccc(N2C(=O)N3[C@H](c4ccc(F)cc4)[C@@H]4C(=O)N(C5CCCCC5)C(=O)[C@@H]4[C@]3(Cc3ccccc3)C2=O)c1	90.1% (active)
CCc1cc(CNC(=O)CC2C(=O)NCCN2Cc2ccccc2C(F)(F)F)on1 (stereo unspecified)	-2.9%
COc1cccc(-n2nc(C(=O)N3CCN(Cc4ccccc4)CC3)c3ccccc3c2=O)c1	3.5%
CN1CCN(Cc2nc3c(c(=O)n(C)c(=O)n3C)n2Cc2cccc3ccccc23)CC1	17.2%
O=C(Nc1nnc(SCc2c(Cl)cccc2Cl)s1)C1CCCO1 (stereo unspecified)	0.2%
CSCCC(NC(=O)c1cc([N+](=O)[O-])cc([N+](=O)[O-])c1)c1nc2ccccc2[nH]1 (stereo unspecified)	32.8%
Cc1noc(C)c1S(=O)(=O)N(C)C[C@H]1OCCCC[C@@H](C)Oc2ccc(NC(=O)CCCN(C)C)cc2C(=O)N([C@H](C)CO)C[C@@H]1C	-10.2%
O=C(c1cccc(F)c1)N1CCN(c2ccc([N+](=O)[O-])c(N3CCCCC3)c2)CC1	17.3%
CCOc1ccc(Br)cc1S(=O)(=O)Nc1ccc(S(=O)(=O)Nc2cc(C)on2)cc1	-8.8%

SMILES	inhibition
COc1ccc(CN(C(=O)CSc2nnc(-c3ccc(OC)c(OC)c3)o2)c2ccc(F)cc2)cc1	45.7%
CC1CCN(c2oc(-c3ccccc3F)nc2C#N)CC1	20.3%
O=C1OCCN1C(=O)[C@H]1[C@H](c2ccccc2)C(c2ccc(F)cc2)=NN1c1ccccc1	41.9%
CCN1C(=O)[C@H]2[C@@H](c3ccc(-c4ccc(OC)cc4)cc3)N[C@@](Cc3ccccc3)(C(=O)OC)[C@H]2C1=O	39.2%
COc1ccc(C2=NN(C(=O)CSc3nc(=O)n4ccc(C)cc4n3)C(c3ccc(C)cc3)C2)cc1 (stereo unspecified)	81.4% (active)
CCOC(=O)N1CCN(S(=O)(=O)N2CCCC(C(=O)NCCCN3CCC(C)CC3)C2)CC1 (stereo unspecified)	-9%
Cc1cccc(CN2CCC(CNC(=O)Nc3ccc(F)c(Cl)c3)CC2)c1	2.9%
COc1ccc(/C=C(/NC(=O)c2ccco2)C(=O)Nc2ccc(C(C)=O)cc2)cc1	-1.1%
Cc1cc(C(=O)COc2ccccc2[N+](=O)[O-])c(C)n1-c1cccc(S(=O)(=O)N2CCOCC2)c1	58.7% (active)
NC1=NC(=O)C2(COC(c3ccccc3Cl)OC2)S1 (stereo unspecified)	-3.8%
COc1ccc(NC(=O)C2Cc3c(-c4ccc5c(c4)OCO5)ccnc3O2)cn1 (stereo unspecified)	1.3%
COc1cccc(-c2noc(C3CCCN(C(=O)c4ccc(F)cc4)C3)n2)c1 (stereo unspecified)	-3.3%
C[C@H]1CN([C@@H](C)CO)C(=O)CCCn2nncc2CO[C@@H]1CN(C)Cc1ccc(Oc2ccccc2)cc1	-4.9%
COc1ccc(NC(=O)CN2C(=O)CSc3ccc(S(=O)(=O)N4CCC(C)CC4)cc32)cc1	42.2%
Cc1cccc([C@@H]2[C@@H]3C(=O)N(Cc4ccccc4)C(=O)[C@@H]3[C@]3(Cc4ccc(Cl)cc4)C(=O)N(c4cccc(Cl)c4)C(=O)N23)c1	91.3% (active)
CC(C)CC(=O)c1c[nH]c(C(=O)NCc2ccccc2)c1	-3.6%
COc1ccccc1CNS(=O)(=O)CC12CCC(CC1=O)C2(C)C (stereo unspecified)	2.9%
O=C(O)c1ccc(COc2c(F)c(F)cc(F)c2F)o1	-6.9%
CCN(CC)C(CNC(=O)CSc1nnnn1-c1cccc(F)c1)c1ccco1 (stereo unspecified)	-1.2%
C#CCN(C[C@H]1[C@H](OC(=O)NC2CCCC2)[C@H](OC(=O)NC2CCCC2)C[C@H]2C(=O)N(c3ccccc3)C(=O)[C@@H]12)S(=O)(=O)c1ccc(C)cc1	69.1% (active)
COc1ccc(NC(=O)/C(Cl)=C(/Cl)S(=O)Cc2ccc(C)cc2)cn1 (stereo unspecified)	53.3% (active)
CC1CCCCN1C(=O)CCS(=O)(=O)Cc1ccccc1 (stereo unspecified)	-4.6%
Cc1sc2nc(SCCO)n(-c3ccccc3)c(=O)c2c1C	-4.5%
CCOC1=C2[C@H]([C@H]3C(=O)N(c4ccccc4)C(=O)[C@H]3C1)[C@@H](c1ccccc1)N(S(=O)(=O)c1ccc(C)cc1)[C@H]2c1ccccc1	69.2% (active)

SMILES	inhibition
O=C(NCCNc1ccc([N+](=O)[O-])cc1)c1cccc2c(Br)cccc12	37.6%
Cc1ccc2oc(=O)c3cnn(CC(=O)N4CCCCCC4)c3c2c1	0.5%
COc1ccc(-c2nc3cnccn3c2NC(C)(C)CC(C)(C)C)cc1O	55% (active)
Cc1ccc([C@H]2N[C@]3(CCCN(CC4CCCCC4)C3=O)[C@H]3C(=O)N(Cc4ccccc4)C(=O)[C@@H]23)cc1	21.4%
O=C(Cc1ccc(S(=O)(=O)N2CCOCC2)s1)NCCOc1ccccc1F	-0.5%
O=C(CCl)Nc1ccc(Sc2ccc(NC(=O)CCl)cc2)cc1	2.8%
Cn1cc(S(=O)(=O)N2CCC(Cc3ccccc3)CC2)c(=O)n(C)c1=O	-7.6%
O=C(NCc1ccccc1)C1CCN(C(=O)Cc2ccccc2)CC1	-4.1%
O=C(NCc1ccco1)/C(=C/c1cccc([N+](=O)[O-])c1)NC(=O)c1ccco1	38.7%
O=[N+]([O-])c1ccc(CN2CC(N3CCC(c4ccccc4)CC3)CS2(=O)=O)cc1 (stereo unspecified)	69.8% (active)
CC1(C(=O)NS(=O)(=O)c2ccc(C#N)cc2)CCN1C(=O)c1ccc(C2CCCCC2)cc1 (stereo unspecified)	62.6% (active)
O=S(=O)(c1ccc(F)cc1)n1ccc(-c2cnc(-c3ccccc3)s2)n1	67.2% (active)
COC(=O)[C@@H]1CC(O)CN1C(=O)C12CC3CC(CC(C3)C1)C2 (stereo partly specified)	-6.7%
COc1ccc(CN2[C@@H](CC(=O)O)c3cc(F)ccc3S2(=O)=O)cc1	-9.9%
CC(=O)c1c(C)[nH]c(C(=O)N2CCN(S(=O)(=O)c3ccc(F)c(F)c3)CC2)c1C	-3.9%
Cc1noc(C)c1NC(=O)Nc1cccc2c1O[C@H](CN(C)C(=O)Nc1ccccc1)[C@@H](C)CN([C@H](C)CO)C2=O	55.4% (active)
CC1(C)Cc2nc3sc4c(SCC(=O)NC(c5ccccc5)c5ccccc5)ncnc4c3cc2CO1	-7.6%
O=C1c2cccc(OCC(=O)N3N=C(c4cccs4)CC3c3ccc(F)cc3)c2CCN1Cc1ccccc1 (stereo unspecified)	30.6%
Cc1ccc(C2C(C#N)C(C#N)N3CCCN23)cc1 (stereo unspecified)	-18.8%
CCOC(=O)c1nn(-c2cccc(C)c2)cc1C(=O)c1ccccc1	17.5%
CC1(C)OC(=O)N2CCc3ccccc3C21C (stereo unspecified)	-4.7%
COc1ccc(C(C)=O)cc1COC(=O)Cn1cnc2ccccc2c1=O	-2.7%
CC1CCN(C(=S)c2cccc(O)c2)CC1	-0.1%
COc1ccc(CN2CCCC(C(=O)c3ccc(Cl)cc3)C2)cc1Cn1cncn1 (stereo unspecified)	-9.9%

SMILES	inhibition
O=C(NC1=NCCS1)c1ccc(Cl)s1	-11.9%
CCOc1cc(/C=N/NC(=O)OC)ccc1OCCSc1ccc(Cl)cc1	-4.3%
CCNc1c(NS(=O)(=O)c2ccc(C3CCCCC3)cc2)c(=O)oc2ccccc12	5.3%
Cc1ccc(S(=O)(=O)c2nnn3c2nc(N2CCN(c4ccccn4)CC2)c2ccccc23)cc1	65.9% (active)
Cn1c(NN)nc2sc3c(c2c1=O)CCC3	0%
CN1CCOC1c1ccc(C2OCCN2C)cc1 (stereo unspecified)	-6.4%
CCCCCN(C(=O)CCC(=O)OCC(=O)NC1CCC(C)CC1)c1c(N)n(CCCC)c(=O)[nH]c1=O (stereo unspecified)	-3.8%
Cc1cccc(C(=O)N2CCN(S(=O)(=O)N3CCCCC3)CC2)c1	-2.1%
CCOC1=C2CN(S(=O)(=O)c3ccc(C)cc3)[C@H](c3cccs3)C[C@H]2[C@H]2C(=O)N(c3ccccc3)C(=O)[C@H]2C1	58% (active)
CCOC(=O)CSC1=N/C(=C/c2ccc(-n3cncn3)cc2)C(=O)N1C(C)=O	-6.6%
Cc1ccccc1-n1nnnc1SCCCC(=O)c1ccc(F)cc1	19.4%
CCOC(=O)C1=CC[C@@H](c2ccccc2)N(S(=O)(=O)c2ccc(C)cc2)[C@H]1c1ccc(CC)cc1	31.8%
FC(F)(F)c1cccc(-c2cc3ccccc3nc2N2CCCC2)c1	18.4%
COCC(=O)N(C)C[C@H]1Oc2cc(Br)ccc2S(=O)(=O)N([C@H](C)CO)C[C@H]1C	-6%
Cc1cccc(-n2c(SCC(=O)Nc3cccc(S(=O)(=O)NC4=NCCCCC4)c3)nc3ccccc3c2=O)c1C	71.3% (active)
O=C1[C@H]2[C@@H](c3ccc(Cl)cc3)N3C(=O)N(c4cccc(F)c4)C(=O)[C@@]3(Cc3ccccc3)[C@H]2C(=O)N1C1CCCCC1	92.2% (active)
Cc1occc1C(=O)N/N=C/c1ccc(-c2cccc([N+](=O)[O-])c2)o1	20.7%
Cc1ccc(S(=O)(=O)N2CC(C)N(S(C)(=O)=O)C2)cc1 (stereo unspecified)	-3.6%
O=C(c1ccc(Oc2ccc(Cl)cc2)c([N+](=O)[O-])c1)N1CCCC1	-19.7%
Cc1nn(CCOc2ccc(Br)cc2)c(C)c1[N+](=O)[O-]	62.3% (active)
CCOC(=O)N1CCN(Cc2nc3c(c(=O)n(C)c(=O)n3C)n2Cc2ccccc2)CC1	4%
COc1ccccc1C1CC(=O)n2c(nc(-c3ccccc3)c2-c2ccccc2)S1 (stereo unspecified)	54.5% (active)
O=C(N1CCCC1)C12CC3CC(C1)CC(C(=O)N1CCCC1)(C3)C2	-5.3%
CCCCc1nc2cc(C(=O)NCCc3cnn(C)c3)ccc2o1	-2.8%

From PubChem BioAssay AID602261 (Sanford-Burnham Center for Chemical Genomics, 2012)
